In PubChem BioAssay (NCATS):
Records with an inconclusive call do not appear. A call without a number means that no potency is given here. Unmarked numbers belong to inactive results. Activity calls are given as the source filed them. Calls come from the whole dose curve; as a rule, active = well fitted cell-killing curve with a large enough effect; inconclusive = small, poorly fitted or top-dose-only effect, or effect the other way; inactive = flat fitted curve, though single readings scatter.

How the values were obtained:
Test in all cases: Primary qHTS to identify gynecologic anti-cancer compounds using libraries of approved drugs and bioactive compounds (AID 1345084); note: nearly all actives have a fitted effect of over 55% in size
[1] = tested on: C33A; conditions: Gynecologic cancer cell panel viability, ATPlite luminescence, 48 h; series mostly up to 57.5 µM
How it was run: (§1)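 Cells, 1,000 per well, were allowed to settle for 16 h at 37 C before compound addition. Five concentrations were tested for 48 h, and viability was read by ATPlite luminescence after 15 min at room temperature.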

[2] = tested on: CAOV3; conditions: Gynecologic cancer cell panel viability, ATPlite luminescence, 48 h; series mostly up to 57.5 µM
How it was run: as §1

[3] = tested on: CASKI; conditions: Gynecologic cancer cell panel viability, ATPlite luminescence, 48 h; series mostly up to 57.5 µM
How it was run: as §1

[4] = tested on: Es-2; conditions: Gynecologic cancer cell panel viability, ATPlite luminescence, 48 h; series mostly up to 57.5 µM
How it was run: as §1

[5] = tested on: HeLa; conditions: Gynecologic cancer cell panel viability, ATPlite luminescence, 48 h; series mostly up to 57.5 µM
How it was run: as §1

[6] = tested on: Hek293T; conditions: Gynecologic cancer cell panel viability, ATPlite luminescence, 48 h, control line for the selectivity index; series mostly up to 57.5 µM
How it was run: as §1

[7] = tested on: JEG-3; conditions: Gynecologic cancer cell panel viability, ATPlite luminescence, 48 h; series mostly up to 57.5 µM
How it was run: as §1

[8] = tested on: OV90; conditions: Gynecologic cancer cell panel viability, ATPlite luminescence, 48 h; series mostly up to 57.5 µM
How it was run: as §1

[9] = tested on: PA-1; conditions: Gynecologic cancer cell panel viability, ATPlite luminescence, 48 h; series mostly up to 57.5 µM
How it was run: as §1
Potency is the fitted concentration of half-maximal effect.

| Structure (SMILES) | Potency [1] | Potency [2] | Potency [3] | Potency [4] | Potency [5] | Potency [6] | Potency [7] | Potency [8] | Potency [9] |
| --- | --- | --- | --- | --- | --- | --- | --- | --- | --- |
| CC(C)S(=O)(=O)c1ccc2nccc(Nc3ccc4scnc4c3)c2c1 | inactive | inactive | inactive | inactive | inactive | inactive | inactive | inactive | inactive |
| CN1CCN(c2ccc(-c3cccc(CN4CCOCC4)c3)cc2NC(=O)c2c[nH]c(=O)cc2C(F)(F)F)CC1 | inactive | inactive | inactive | inactive | inactive | inactive | inactive | inactive | inactive |
| COc1cc(C(=O)NC(=S)Nc2cccc(NC(=O)c3ccccc3)c2)cc(OC)c1OC | inactive | inactive | inactive | inactive | inactive | inactive | inactive | inactive | inactive |
| CCc1ccccc1OC[C@@H](O)CN[C@H]1CCCc2ccccc21 | inactive | inactive | inactive | inactive | inactive | inactive | inactive | inactive | inactive |
| O=C(c1ccc(F)cc1)N1CCCC(c2nc(-c3ccc(F)cc3)no2)C1 (centres undefined) | inactive | inactive | inactive | inactive | inactive | inactive | inactive | inactive | inactive |
| COC(=O)/C=C/C=C/C(=O)OC1C=C2COC(=O)C2(O)C2(C)CCCC(C)(C)C12 (centres undefined) | inactive | inactive | inactive | inactive | inactive | inactive | inactive | inactive | inactive |
| COc1ccc(C#Cc2ccc(C(=O)N3CCC[C@@H](CO)C3)cc2)cc1 | inactive | inactive | inactive | inactive | inactive | inactive | inactive | inactive | inactive |
| COc1ccccc1OCCN1CC(COc2cccc3[nH]c4ccccc4c23)OCC1=O (centres undefined) | inactive | inactive | inactive | inactive | inactive | inactive | inactive | inactive | inactive |
| COc1ccc2cc(-c3cc(-c4cc(Cl)cc(Cl)c4)nn3C(C)c3ccc(C(=O)NCCC(=O)O)cc3)ccc2c1 (centres undefined) | inactive | inactive | inactive | inactive | inactive | inactive | inactive | inactive | inactive |
| O=C(Nc1ccccc1Br)NC1CCN(c2ccc(C(F)(F)F)cn2)C1 (centres undefined) | inactive | inactive | inactive | inactive | inactive | inactive | inactive | inactive | inactive |
| O=C(Nc1ccc(C(F)(F)F)cn1)N1CCN(c2ncccc2C(F)(F)F)CC1 | inactive | inactive | inactive | inactive | inactive | inactive | inactive | inactive | inactive |
| O=C(Nc1nnc(-c2ccc3c(c2)OCCO3)o1)C1CCCCC1 | inactive | inactive | inactive | inactive | inactive | inactive | inactive | inactive | inactive |
| O=C(Nc1ccccc1C(=O)NC1CCCCNC1=O)c1cc2ccccc2s1 (centres undefined) | inactive | inactive | inactive | inactive | inactive | inactive | inactive | inactive | inactive |
| CCn1c(N)c(C(=O)NC)c(=O)c2ccc(C#CC(C)(O)COC)nc21 (centres undefined) | inactive | inactive | inactive | inactive | inactive | inactive | inactive | inactive | inactive |
| CC(C)(Cc1nc(-c2ccc(O)cn2)no1)C(=O)NC1=C(C(=O)O)CCCC1 | inactive | inactive | inactive | inactive | inactive | inactive | inactive | inactive | inactive |
| Cc1noc(-c2ccc(-c3ccc(CC(=O)O)cc3)cc2)c1NC(=O)O[C@H](C)c1ccccc1Cl | inactive | inactive | inactive | inactive | inactive | inactive | inactive | inactive | inactive |
| Cc1cc(-c2nc3cc(F)ccc3s2)ccc1NC(=O)[C@@H](N)CCCCN | 17.8 µM (active) | 28.2 µM (active) | 14.1 µM (active) | 15.8 µM (active) | 14.1 µM (active) | 12.6 µM (active) | 14.1 µM (active) | 8.91 µM (active) | 10 µM (active) |
| CC1(C)CCCC2(C)C1C(=O)C=C(C(=O)O)C2(O)C(=O)O (centres undefined) | inactive | inactive | inactive | inactive | inactive | inactive | inactive | inactive | inactive |
| O=C(NC1CCC1)c1ccc(C#Cc2cccc(F)c2)nc1 | inactive | inactive | inactive | inactive | inactive | inactive | inactive | inactive | inactive |
| C=C1C(=O)OC2C=C(C)CC/C=C(\CO)CC(O)C12 (centres undefined) | inactive | inactive | inactive | inactive | inactive | inactive | inactive | inactive | inactive |
| Nc1nc2c(cnn2CCCc2ccc(O)cc2)c2nc(-c3ccco3)nn12 | inactive | inactive | inactive | inactive | inactive | inactive | inactive | inactive | inactive |
